Assay outcomes: PubChem BioAssay, National Center for Advancing Translational Sciences (NCATS)
Many of the other results were omitted from the sample, so hits are more common in it than they were.
DT40 TDP1 no CPT – qHTS for Inhibitors of human tyrosyl-DNA phosphodiesterase 1 (TDP1): qHTS in cells in absence of CPT; Potency, µM (series often up to 46.2 µM), for the others: at the highest dose activity change, negative = growth inhibition, hits mostly inhibitors; AID 686978, 2013; DT40 Tdp1-/- hTDP1 cells, no CPT, ATP luminescence, 48 h; 420,000 tested, 15% active; further: potency means the concentration at half of the fitted maximal effect; nearly all actives have a fitted effect of over 55% in size
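DT40 Tdp1-/-;hTDP1 cells, no CPT (DMSO vehicle only), 400 cells/well; compounds pin-transferred; ≥48 hr, 37 °C; CellTiter-Glo 30 min RT dark, luminescence read.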
ALOX12 inh – Primary qHTS assay for inhibitors of human arachidonate 12S-lipoxygenase (ALOX12): Round 2; Polyunsaturated fatty acid lipoxygenase ALOX12 (Homo sapiens), P18054; 580,000 tested, 1.1% active; purified 12hLO, xylenol orange hydroperoxide absorbance; Potency, µM (titrated, usually from 108 µM), for inactives: top-dose activity change, negative = inhibition, actives largely listed as inhibitors; further: potency means the concentration at half of the fitted maximal effect
Target sequence (P18054 whole entry, looked up): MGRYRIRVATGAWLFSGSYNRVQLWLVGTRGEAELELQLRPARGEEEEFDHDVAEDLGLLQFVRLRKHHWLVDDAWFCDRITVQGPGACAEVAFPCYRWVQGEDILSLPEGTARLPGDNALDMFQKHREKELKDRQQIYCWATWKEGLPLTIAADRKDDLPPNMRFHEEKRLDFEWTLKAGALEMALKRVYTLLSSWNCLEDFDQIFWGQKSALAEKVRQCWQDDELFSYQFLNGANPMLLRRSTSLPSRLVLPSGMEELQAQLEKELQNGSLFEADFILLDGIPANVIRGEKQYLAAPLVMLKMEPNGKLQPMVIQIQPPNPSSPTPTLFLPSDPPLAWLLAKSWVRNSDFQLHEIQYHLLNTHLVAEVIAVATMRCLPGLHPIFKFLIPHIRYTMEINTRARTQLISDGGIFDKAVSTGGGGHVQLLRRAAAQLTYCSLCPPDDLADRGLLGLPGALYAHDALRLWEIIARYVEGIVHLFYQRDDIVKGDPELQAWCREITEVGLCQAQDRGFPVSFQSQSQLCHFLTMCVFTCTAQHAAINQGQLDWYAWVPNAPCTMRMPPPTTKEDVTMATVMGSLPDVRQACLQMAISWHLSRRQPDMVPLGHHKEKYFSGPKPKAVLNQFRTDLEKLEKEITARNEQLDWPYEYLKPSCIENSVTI
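Hydroperoxide product was detected by ferrous iron/xylenol orange as the 573 to 405 nm absorbance ratio. Arachidonic acid at 40 uM (final) was turned over for 30 min at room temperature by 150 nM human 12hLO, pH 7.0 Hepes buffer, after 15 min compound preincubation.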
IL1B secr inh – qHTS for Inhibitors of Inflammasome Signaling: IL-1-beta AlphaLISA Primary Screen; THP-1 LPS/ATP IL-1B secretion, AlphaLISA, 16 h; hits give low values; activity change, % at 57.5 µM; 360,000 tested, 4.7% active; in the data active means activity change below about -50%; inconclusive means mostly about -30% to -49%
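THP-1 cells pretreated 1 hr with compounds (up to 57.5 uM final), then stimulated with LPS (250 ng/mL final) plus ATP (1.25 mM final); secreted IL-1B measured by AlphaLISA after 16 hr, decreased signal indicating inhibition.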
HT1080 IDH1KD tx – qHTS for induction of synthetic lethality in tumor cells producing 2HG: qHTS for the HT-1080-IDH1KD cell line. HT-1080 IDH1 knockdown viability, ATP luminescence, 48 h. Potency, µM (top dose mostly 46.1 µM), for the others: at the top dose activity, negative = toxicity, actives largely listed as cytotoxic. 360,000 tested, 2% active. AID 686971, 2013;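 further: potency means the concentration at half of the fitted maximal effect; 0% = DMSO wells and -100% = cell-free medium wells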
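% activity derives from luminescence (CellTiter-Glo), normalised to DMSO and no-cell wells. HT-1080-IDH1KD cells, 750/well, had 48 h compound exposure at 37 °C.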
DT40 TDP1 CPT – qHTS for Inhibitors of human tyrosyl-DNA phosphodiesterase 1 (TDP1): qHTS in cells in presence of CPT; Potency, µM (highest dose often 46.2 µM), for inactives: at the top dose activity change, negative = growth inhibition, most hits filed as inhibitors; 420,000 tested, 12% active; chicken DT40 Tdp1-/-;hTDP1 cells + 20 nM CPT, ATP luminescence, 48 h; further: potency means the concentration at half of the fitted maximal effect; nearly all actives have a fitted effect of over 55% in size
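Chicken DT40 Tdp1-/- cells complemented with human TDP1, 400 cells/well, exposed to compounds plus 20 nM camptothecin for at least 48 h at 37 C; viability read as ATP content by CellTiter-Glo luminescence.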
HT1080NT lethal – qHTS for induction of synthetic lethality in tumor cells producing 2HG: qHTS for the HT-1080-NT fibrosarcoma cell line | 360,000 tested, 1.6% active | HT-1080-NT fibrosarcoma viability, CellTiter-Glo ATP luminescence, 48 h | Potency, µM (doses to about 46.1 µM), for the others: top-dose activity, negative = less viability, usual class: cytotoxic | AID 686970, 2013;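 further: NT is the 2HG producing partner of a matched IDH1 knockdown line; potency means the concentration at half of the fitted maximal effect; 0% = DMSO-treated cells and -100% = media-only wells without cells; nearly all actives have a fitted effect of over 55% in size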
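HT-1080-NT fibrosarcoma cells (2HG-overproducing), 750 cells/well in RPMI with 5% FBS, dosed after 2 h and incubated 48 h at 37C. CellTiter-Glo luminescence normalized to DMSO and no-cell wells; concentration-response curves fitted and classed.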
An asterisk follows results filed as active; ? = inconclusive; / = no result given; ! = not confirmed by another sample; [ ] = another dose, or the depositor's remark. Unless noted, the call rests on the fitted dose curve; in most records, active means well fitted curve in the direction sought with a large enough effect; inconclusive means small, poorly fitted or top-dose-only effect, or another doubt; inactive means no such curve, though single readings can be large; an effect the other way counts as inactive or inconclusive. Unless noted, on the % scale 0 is the no-effect control and ±100 the full control effect.

SMILES | DT40 TDP1 no CPT | ALOX12 inh | IL1B secr inh | HT1080 IDH1KD tx | DT40 TDP1 CPT | HT1080NT lethal
CCCn1c(C)cnc1CC1CCN(C(=O)c2ccccn2)C1 (centres undefined) | / | -14.9% | / | / | / | /
CCN1C(=O)c2ccccc2S(=O)c2ccc(C(=O)NCc3ccc(OC)cc3)cc21 (centres undefined) | ? | 9.0% | 29.3 | 0.0% | ? | 3.5%
O=C1c2ccccc2S(=O)(=O)c2cc(N3CCN(C(=O)c4ccccc4)CC3)ccc21 | 20.6µM* | -1.1% | -67.2* | 1.0% | 14.6µM* | 2.9%
O=C1CCCC(O)=C1C(C#Cc1ccccc1)C1=C(O)CCCC1=O | 5.17µM* | / | -98.9* | ? | 3.66µM* | ?
Cc1noc([C@@H]2CN(C(=O)Cn3c(=O)oc4ccccc43)C[C@H]2C(N)=O)n1 | / | 5.8% | / | / | / | /
Cc1[nH][nH]c(=O)c1C(c1c(C)[nH][nH]c1=O)c1cn(C)c2ccccc12 | ? | ? | / | -0.9% | -17.4% | 0.4%
O=C1c2ccccc2-c2cc([N+](=O)[O-])c([N+](=O)[O-])cc21 | 0.501µM* | / | / | / | 0.398µM* | /
CCCCNC(=O)c1cn(CC)c2ccc(S(=O)(=O)N3CCCC3)cc2c1=O | -14.2% | -23.5% | -3.8 | 10.7% | -22.5% | -0.5%
COc1ccc(NC(=O)Cn2nnc(-c3ccccc3)c2COc2ccc3ccccc3c2)cn1 | 23.1µM* | 12.8% | -10.2 | ? | 20.6µM* | ?
Cc1ccccc1-n1nnnc1C1(NCc2ccccc2)CCCC1 | / | -7.5% | / | / | / | /
Cc1noc(C)c1CSc1nnnn1-c1ccc(Cl)cc1 | 14.6µM* | 2.4% | -16.9 | -5.1% | ? | -6.1%
O=C(COc1ccc([N+](=O)[O-])cc1)Nc1cc(S(=O)(=O)N2CCCCC2)ccc1N1CCCCC1 | ? | 39.8µM* | -2.9 | -14.6% | -25.3% | -6.1%
Nc1nc2ccc([N+](=O)[O-])cc2[nH]1 | -25.4% | 15.0% | -21.2 | 3.7% | -10.9% | 7.9%
Cc1cc(C)nc(SCC(=O)Nc2ccccc2C(N)=O)n1 | / | 50.1µM* | / | / | / | /
CCCn1nnnc1CN1CCCC1c1ccc(OCC)cc1 (centres undefined) | / | -2.4% | / | / | / | /
Cc1nnc(N/N=C\c2ccc(-c3ccccc3[N+](=O)[O-])o2)n1N | ? | 0.4% | 103.2 | -11.2% | ? | 0.0%
CC(OC(=O)CC1Oc2ccccc2NC1=O)C(=O)NC1CCCC1 (centres undefined) | / | 18.2% | / | / | / | /
Cc1cn2nc(C(=O)N3CCCCC3)cc2c(N(C)Cc2ccccc2)n1 | / | 10.3% | / | / | / | /
N#C/C(=C\c1ccc(O)c([N+](=O)[O-])c1)c1nc2ccccc2s1 | 16.4µM* | 22.4µM* | 30.6 | ? | 25.9µM* | ?
Cc1cccc(NC(=O)CN(C)C(=O)C2CCN(c3ccc(C#N)cn3)CC2)c1C | / | -20.1% | / | / | / | /
CCCCNC(=S)N(C)/N=C/c1ccc(OCC(=O)Nc2ccc(OC)cc2)c(OC)c1 | ? | -7.2% | ? | -35.5% | 23.1µM* | -9.7%
CCCCNC(=O)CNC(=S)N(Cc1ccc(C)cc1)Cc1ccco1 | ? | -15.9% | ? | -11.4% | ? | -6.1%
CCOC(=O)N1CCC2(CC1)C(C#N)=C(N)Oc1c2c(C)nn1-c1cccc(Cl)c1 | 18.4µM* | ? | -6.3 | ? | 16.4µM* | -4.3%
CCN(c1ccccc1)S(=O)(=O)c1ccc(OC)c(NC(=O)CNCCc2ccccc2)c1 | 20.6µM* | 0.0% | ? | ? | 25.9µM* | ?
COc1cc(C(=O)NCCSc2ccccc2)cc(OC)c1OC | ? | 10.6% | 15.4 | -2.9% | -3.3% | 2.5%
SMILES | DT40 TDP1 no CPT | ALOX12 inh | IL1B secr inh | HT1080 IDH1KD tx | DT40 TDP1 CPT | HT1080NT lethal
CCCCCCCCCCCCN1C/C(=C\C(=O)OCC)c2cc(C(F)(F)F)ccc2S1(=O)=O | ? | 1.0% | 31.7 | -1.6% | ? | -2.8%
Cc1noc2c(NC3CCN(C)CC3)cc(-c3ccc(Cl)cc3)nc12 | / | -6.0%[176 µM] | / | / | / | /
CN(C)CCNc1oc(-c2ccc(F)cc2)nc1S(=O)(=O)c1ccc2c(c1)OCCO2 | / | 31.6µM* | / | / | / | /
CCN1C(=O)[C@H]2[C@@H](c3ccc(-c4cccc(Cl)c4)c(OC)c3)N[C@@](Cc3ccccc3)(C(=O)OC)[C@H]2C1=O | 18.4µM* | -21.0% | ? | -18.2% | ? | -0.4%
Cc1ccccc1S(=O)(=O)NC(=O)C1(C)CCN1C(=O)CC(c1ccccc1)c1ccccc1 (centres undefined) | 5.8µM* | -4.0% | 26.4 | -0.9% | 5.8µM* | 5.5%
CSC(C)C(=O)Nc1cccc(I)c1 (centres undefined) | / | 24.9% | / | / | / | /
COc1cc2nc(N3CCCCC3)nc(NC3CCN(C)CC3)c2cc1OC | 7.94µM* | / | / | 11.2µM* | 7.94µM* | 20µM*
COc1ccc2cc1Nc1ccc(cc1)C[C@H](NCc1ccc(O)cc1)C(=O)N(C)[C@H](C(=O)NCCOc1ccccc1)C2 | / | 1.0% | / | / | / | /
COc1ccc(-c2cn(-c3ccc(Cl)cc3)c3[n+]2CCCCC3)cc1 | 2.59µM* | 59.1% | ? | -23.6% | 2.31µM* | -24.6%
Cc1ccc(C)c(NC(=O)c2nc(S(=O)(=O)Cc3ccc(F)cc3)ncc2Cl)c1 | 2.06µM* | 6.8% | / | / | 1.46µM* | /
Cc1ccc(C(C(=O)NC(C)(C)C)N(CCCN2CCOCC2)C(=O)c2ccc(-c3ccccc3)[nH]2)o1 (centres undefined) | 35.7% | 17.0% | 49.4 | 6.5% | 5.8% | 13.0%
CCCCCCCOc1ccc(C(=O)O)cc1 | / | 13.0% | / | / | / | /
C#CCOCCOCCOCCNc1nc(N2CCN(C(=O)CCCCCCCCCCNC(=O)[C@H](CO)n3cc(CCCSC)nn3)CC2)nc(N2CCN(C(=O)CCCCCCCCCCNC(=O)[C@H](CCCCN)n3cc(CCO)nn3)CC2)n1 | ? | ? | -60.9* | -16.5% | ? | -10.0%
CCCOc1ccc(CNC(=S)NCc2ccc(OC(C)C)cc2)cc1 | 18.4µM* | -4.7% | 14.2 | 0.6% | ? | -2.2%
Cc1ccccc1C(=O)NN=C(C1CC1)C1CC1 | / | 23.5% | / | / | / | /
Cc1csc(NC(=O)c2sc3nc(-c4cccs4)ccc3c2N)n1 | 25.1µM* | / | -72.2* | ? | ? | -9.3%
CC(C)NC(=O)NC(=O)CSc1ccc(S(=O)(=O)N2CCCC2)cn1 | -13.5% | -19.6% | 2.5 | -8.9% | -9.5% | -6.3%
